# Laboratory results: PubChem BioAssay
# Unmarked numbers belong to inactive results. Calls of active or inactive are those of the source.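 How the source made its calls, unless noted: active means viability loss from added drug above about 55%, and viability with drug at most 40%, in both replicates (limit read from the data, passing the limit was not always enough); inconclusive means both conditions met in only one replicate; inactive means neither replicate meets both conditions.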
# Assay: H69AR cell proliferation blockers – human, duplicate replicates, primary screen (AID 580;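 active means viability at or under a set limit in both replicates, limit being median viability minus 3 SD, cut at about 48% in these data, passing the limit was not always enough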;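 further: 100% = mean luminescence of untreated wells and 0% = no signal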)
# Details: H69AR lung tumor cells viability, ATP luminescence, 72 h; at 10 µM; stronger effect = lower value
row,Structure (SMILES),viability
1,CCOC(=O)C1CCCN(C(=O)c2ccc(CS(=O)(=O)c3ccc(Br)cc3)o2)C1 (centres undefined),95.6%
2,Cc1c(C(=O)NC2CC2)oc2ccc(S(=O)(=O)N3CCCCCC3)cc12,83%
3,CC1=C(C(=O)Nc2ccccc2)C(c2ccccn2)n2nc(CCCO)nc2N1 (centres undefined),95.6%
4,O=C(O)c1ccc(-c2ccc(O)c(F)c2)cc1,82.9%
5,Cn1c(=O)cc(NCCc2ccccc2)[nH]c1=O,42.9% (active)
6,Cc1noc(/C=C/N(C)C)c1S(=O)(=O)N1CCCC(C(=O)NCCC2=CCCCC2)C1 (centres undefined),104%
7,CCN(CC)c1ccc(NC(=O)CN2C(=O)CC(C)(C)S(=O)(=O)c3ccccc32)c(C)c1,84.8%
8,COc1ccc(C(=O)NCc2nc3ccccc3[nH]2)cc1OC,107%
9,CSc1ccccc1NC(=O)c1cnc2n(c1=O)CCS2,84.7%
10,Cc1ccc(C(c2sc3ncnn3c2O)N2CC(C)CC(C)C2)cc1 (centres undefined),97.9%
11,CC1CCN(c2oc(-c3ccccc3F)nc2C#N)CC1,92%
12,COc1nc(Oc2ccc(=O)n(C)n2)nc(N(C)C)n1,92.7%
13,Cc1nc2c(-c3ccc(F)cc3)c(C)nn2c(C)c1CCC(=O)NC(C)CCc1ccco1 (centres undefined),91.2%
14,COc1ccc(Cl)cc1S(=O)(=O)N1CCN(c2ccc(F)cc2)CC1,75.8%
15,CC1CCc2nn(CC(=O)Nc3ccc(F)cc3F)cc2C1 (centres undefined),104%
16,COc1ccc(NC(=O)C2Cc3ccccc3C(=O)O2)cc1 (centres undefined),91.8%
17,Cc1cc(N=Cc2cc(Br)ccc2O)no1,73.1%
18,COc1ccc(-c2nc(CS(=O)CC(=O)NCc3ccccn3)c(C)o2)cc1 (centres undefined),92.9%
19,CCOc1cc(C2CC(=O)N3CN(C4CCCCC4)CSC3=C2C#N)ccc1O (centres undefined),87.3%
20,CCc1ccccc1N1CC23C=CC(O2)C(C(=O)O)C3C1=O (centres undefined),86.7%
21,CCN(CC)C1CCCCC1NS(=O)(=O)c1ccc(Cl)cc1 (centres undefined),101%
22,Cc1cc(=O)oc2c1c(C)nn2-c1ccc(C(=O)OC(C)C)cc1,96.9%
23,O=C(CS(=O)(=O)Cc1ccccc1)Nc1nc2ccccc2s1,92.1%
24,CSc1nc2c(c(=O)n1C)SC(C)C2 (centres undefined),90.8%

# Assay: MRP1 drug-resistance reversers in H69AR cells – cell-based, doxorubicin co-treatment, pilot screen (AID 601)
# Details: H69AR cells + 2 uM doxorubicin, CellTiter-Glo, 72 h; at 10 µM; stronger effect = higher value
row,Structure (SMILES),differential viability (reversal) [%]
1,CCCCSc1nc2c(cnn2-c2ccc(F)cc2)c(=O)[nH]1,-10.8
2,C=C(Cl)COc1ccc2c(C)cc(=O)oc2c1,-2.75
3,COc1ccc(NC(=O)CSc2nnc(Cc3cccn3C)n2-c2ccc(F)cc2)cc1OC,0.655
4,CCCCSc1nc(CCC)cc(=O)[nH]1,-0.345
5,Cc1noc(/C=C/N(C)C)c1S(=O)(=O)N1CCc2ccccc21,-20.2
6,COc1cccc(/C=N/n2cnnc2)c1OCc1ccccc1,7.02
7,COC(=O)Cn1c(CN2CCOCC2)nc2c1c(=O)n(C)c(=O)n2C,5.79
8,COc1ccc(N(CC(=O)Nc2cc(C)ccc2C)S(=O)(=O)c2c(C)nn(C)c2C)cc1,-0.425
9,CCOC(=O)N1CCN(C(=O)c2c(-c3ccccc3)noc2C)CC1,5.67
10,O=C(CSc1ncnc2nc[nH]c12)c1ccc(Cl)cc1,-8.57
11,Brc1ccccc1-c1nc(-c2ccccc2)no1,-8.99
12,Cc1nc2ccc(S(=O)(=O)NC(C(=O)NCc3cccs3)C(C)C)cc2s1 (centres undefined),18.2
13,COc1ccc(-n2c(Cc3cccn3C)nnc2SCC(=O)Nc2ccccc2)cc1,-6.77
14,O=c1oc2c3c4c(cc2s1)CCCN4CCC3,4.35
15,COc1cc2c(cc1OC)C(C)N(C(=O)Cn1ncc3c1-c1ccccc1OC3)CC2 (centres undefined),0.365
16,O=C(CSc1ccc2nnc(-c3ccccc3)n2n1)N1CCN(c2ccccc2)CC1,-9.57
17,CCOC(=O)C1CCCN(C(=O)c2ccc(CS(=O)(=O)c3ccc(Br)cc3)o2)C1 (centres undefined),-1.7
18,Cc1c(C(=O)NC2CC2)oc2ccc(S(=O)(=O)N3CCCCCC3)cc12,-14.2
19,CC1=C(C(=O)Nc2ccccc2)C(c2ccccn2)n2nc(CCCO)nc2N1 (centres undefined),1.47
20,O=C(O)c1ccc(-c2ccc(O)c(F)c2)cc1,-5.75

row,Structure (SMILES),differential viability (reversal) [%]
1,Cn1c(=O)cc(NCCc2ccccc2)[nH]c1=O,-37.3
2,Cc1noc(/C=C/N(C)C)c1S(=O)(=O)N1CCCC(C(=O)NCCC2=CCCCC2)C1 (centres undefined),15.8
3,CCN(CC)c1ccc(NC(=O)CN2C(=O)CC(C)(C)S(=O)(=O)c3ccccc32)c(C)c1,-7.56
4,COc1ccc(C(=O)NCc2nc3ccccc3[nH]2)cc1OC,16.6
5,CSc1ccccc1NC(=O)c1cnc2n(c1=O)CCS2,-6.53
6,Cc1ccc(C(c2sc3ncnn3c2O)N2CC(C)CC(C)C2)cc1 (centres undefined),13.6
7,CC1CCN(c2oc(-c3ccccc3F)nc2C#N)CC1,7.56
8,COc1nc(Oc2ccc(=O)n(C)n2)nc(N(C)C)n1,-2.47
9,Cc1nc2c(-c3ccc(F)cc3)c(C)nn2c(C)c1CCC(=O)NC(C)CCc1ccco1 (centres undefined),10.4
10,COc1ccc(Cl)cc1S(=O)(=O)N1CCN(c2ccc(F)cc2)CC1,-11.6
11,CC1CCc2nn(CC(=O)Nc3ccc(F)cc3F)cc2C1 (centres undefined),14.7
12,COc1ccc(NC(=O)C2Cc3ccccc3C(=O)O2)cc1 (centres undefined),5.95
13,Cc1cc(N=Cc2cc(Br)ccc2O)no1,-28.9
14,COc1ccc(-c2nc(CS(=O)CC(=O)NCc3ccccn3)c(C)o2)cc1 (centres undefined),8.14
15,CCOc1cc(C2CC(=O)N3CN(C4CCCCC4)CSC3=C2C#N)ccc1O (centres undefined),-13.7
16,CCc1ccccc1N1CC23C=CC(O2)C(C(=O)O)C3C1=O (centres undefined),-2.65
17,CCN(CC)C1CCCCC1NS(=O)(=O)c1ccc(Cl)cc1 (centres undefined),13.1
18,Cc1cc(=O)oc2c1c(C)nn2-c1ccc(C(=O)OC(C)C)cc1,2.41
19,O=C(CS(=O)(=O)Cc1ccccc1)Nc1nc2ccccc2s1,-3.83
20,CSc1nc2c(c(=O)n1C)SC(C)C2 (centres undefined),-4.56
